This is part of a sample that, as a whole, favours compounds with a hit. Of some 79,000 tested, about 15% had one in any assay. Activity calls are given as the source filed them. Rule as the data show it: active = growth inhibition above about 70%; inactive = the rest.
What was measured:
[1] = NCI Yeast Anticancer Drug Screen. Data for the rad50 strain (AID 155);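 also: 0% = growth of vehicle-only cultures of the same strain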; settings: S. cerevisiae rad50 strain growth inhibition, stronger effect = higher value
Outline: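 Genetically altered yeast (DNA repair pathway); compound treatment; growth inhibition vs vehicle ctrl.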

[2] = NCI Yeast Anticancer Drug Screen. Data for the mec2-1 strain (AID 157); settings: S. cerevisiae mec2-1 strain, stronger effect = higher value
Outline: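 mec2-1 yeast strain, carrying an alteration in DNA damage repair or cell cycle control, was exposed to compounds; growth inhibition was measured relative to vehicle-treated controls.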

[3] = NCI Yeast Anticancer Drug Screen. Data for the sgs1 mgt1 strain (AID 161);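 also: 0% = growth of cultures given vehicle only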; settings: S. cerevisiae sgs1 mgt1 strain, stronger effect = higher value
Outline: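 Compounds are added to genetically altered yeast, and growth is compared with cultures given vehicle alone to give percent inhibition.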

[4] = NCI Yeast Anticancer Drug Screen. Data for the cln2 rad14 strain (AID 165);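 also: 0% = growth equal to vehicle treated cultures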; settings: S. cerevisiae cln2 rad14 strain, stronger effect = higher value
Outline: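 Yeast carrying cln2 and rad14 alterations (cell cycle control and DNA damage repair) were exposed to compounds. Growth inhibition was measured against vehicle-treated controls.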

[5] = NCI Yeast Anticancer Drug Screen. Data for the bub3 strain (AID 167); settings: S. cerevisiae bub3 mutant strain, stronger effect = higher value
Outline: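 Yeast carrying a defined mutation is treated with each compound, and growth is compared with that of vehicle-exposed cells to give inhibition.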

[6] = NCI Yeast Anticancer Drug Screen. Data for the mlh1 rad18 strain (AID 175); settings: S. cerevisiae mlh1 rad18 strain growth inhibition, stronger effect = higher value
Outline: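 Growth inhibition of the yeast strain was measured after compound exposure and expressed relative to vehicle-treated controls. The strain carries defined defects in DNA damage repair.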

[7] = at 5.0 µM (retest, dose inferred, filed as 0.5)
[8] = at 50.0 µM (retest, dose inferred, filed as 5.0)

Measured: growth inhibition

CN(C)c1ccc(N=Nc2cccc(C(=O)[O-])c2)cc1.CN(C)c1ccc(N=Nc2cccc(C(=O)[O-])c2)cc1.NC1CCCCC1N.O=[N+]([O-])O.[Pt+4]
active: [1]; [8] 98% | [1]; at 50.0 µM 91% | [2]; [8] 98% | [2]; at 50.0 µM 91.7% | [3]; [8] 99% | [3]; at 50.0 µM 93.2% | [4]; [8] 97% | [5]; [8] 98% | [5]; at 50.0 µM 81.5% | [6]; [8] 97% | [6]; at 50.0 µM 92%
inactive: [1]; [7] 1% | [2]; [7] 21% | [3]; [7] 23% | [4]; [7] 28% | [4]; at 50.0 µM 44.1% | [5]; [7] 45% | [6]; [7] 41%

O=P1(N2CCOCC2)OC(c2ccccc2)=CCN1c1ccccc1 (stereo not given)
active: [3]; [8] 81%
inactive: [1]; [7] 3% | [1]; [8] 4% | [1]; at 50.0 µM -0.15% | [2]; [7] -1% | [2]; [8] -1% | [2]; at 50.0 µM 47.1% | [3]; [7] 5% | [3]; at 50.0 µM 24.6% | [4]; [7] -1% | [4]; [8] -2% | [4]; at 50.0 µM 39% | [5]; [7] 3% | [5]; [8] 25% | [5]; at 50.0 µM 10.3% | [6]; [7] -1% | [6]; [8] 3% | [6]; at 50.0 µM -3.45%

CC(CCC/C=C/CCCN(C)C(=N)N)CC(C)C1OC(=O)C(C)C(O)/C=C/C(C)C(O)C(C)C(O)C(C)C(O)CCCC(O)CC2(O)OC(CC(OC(=O)CC(=O)O)CC(O)CC(O)C(C)C(O)/C=C/C=C/C1C)CC(O)C2O (stereo not given)
inactive: [1]; [7] -79% | [2]; [7] 7% | [3]; [7] 6% | [4]; [7] 21% | [5]; [7] 9% | [6]; [7] 13%
active: [1]; [8] 99% | [1]; at 50.0 µM 92.9% | [2]; [8] 99% | [2]; at 50.0 µM 94.1% | [3]; [8] 99% | [3]; at 50.0 µM 93.6% | [4]; [8] 99% | [4]; at 50.0 µM 92.2% | [5]; [8] 99% | [5]; at 50.0 µM 93.1% | [6]; [8] 99% | [6]; at 50.0 µM 92.8%

Cc1c(=O)n(O)c2ccccc2[n+]1[O-]
inactive: [1]; [7] 4% | [1]; [8] 21% | [1]; at 50.0 µM 4.05% | [2]; [7] 4% | [2]; [8] 31% | [2]; at 50.0 µM 0.75% | [3]; [7] 4% | [3]; [8] 24% | [3]; at 50.0 µM 7.3% | [4]; [7] 4% | [4]; [8] 14% | [4]; at 50.0 µM 32.5% | [5]; [7] 1% | [5]; [8] 16% | [5]; at 50.0 µM 12.6% | [6]; [7] 5% | [6]; [8] 51% | [6]; at 50.0 µM 16.5%

CCC(C)c1cnc(CC(C)C)c(=O)n1O (stereo not given)
active: [1]; [7] 87% | [1]; [8] 99% | [1]; at 50.0 µM 91% | [2]; [8] 99% | [2]; at 50.0 µM 88.8% | [3]; [7] 75% | [3]; [8] 98% | [3]; at 50.0 µM 90% | [4]; [8] 98% | [4]; at 50.0 µM 86.3% | [5]; [8] 98% | [5]; at 50.0 µM 90.7% | [6]; [7] 73% | [6]; [8] 99% | [6]; at 50.0 µM 89.6%
inactive: [2]; [7] 26% | [4]; [7] 68% | [5]; [7] 59%

C[CH2][Pb]([CH2]C)([CH2]C)[O]C(=O)COc1ccc(Cl)cc1Cl
inactive: [1]; [7] 29% | [2]; [7] 14% | [3]; [7] 3% | [4]; [7] 2% | [5]; [7] -4% | [6]; [7] 29%
active: [1]; [8] 84% | [1]; at 50.0 µM 91.5% | [2]; [8] 89% | [2]; at 50.0 µM 95.1% | [3]; [8] 94% | [3]; at 50.0 µM 95% | [4]; [8] 91% | [4]; at 50.0 µM 85.7% | [5]; [8] 95% | [5]; at 50.0 µM 95.6% | [6]; [8] 96% | [6]; at 50.0 µM 97%

CC1(OO)CCC2CC1C2(C)C (stereo not given)
inactive: [1]; [7] 9% | [2]; [7] 6% | [3]; [7] -2% | [3]; [8] 68% | [4]; [7] 4% | [4]; [8] 65% | [5]; [7] -1% | [6]; [7] 13%
active: [1]; [8] 77% | [1]; at 50.0 µM 90.2% | [2]; [8] 99% | [2]; at 50.0 µM 99.6% | [3]; at 50.0 µM 99.4% | [4]; at 50.0 µM 82.7% | [5]; [8] 95% | [5]; at 50.0 µM 99.5% | [6]; [8] 94% | [6]; at 50.0 µM 98.2%

CN(C)CCBr
inactive: [1]; at 50.0 µM 38% | [2]; [7] 16% | [3]; [7] 61% | [4]; [7] -1% | [4]; at 50.0 µM 64.2% | [5]; [7] -10% | [5]; at 50.0 µM 55.6% | [6]; [7] 49%
active: [1]; [7] 86% | [1]; [8] 95% | [2]; [8] 92% | [2]; at 50.0 µM 88.1% | [3]; [8] 94% | [3]; at 50.0 µM 92.9% | [4]; [8] 84% | [5]; [8] 81% | [6]; [8] 95% | [6]; at 50.0 µM 96.7%

c1ccc(C(c2ccccc2)c2cccnc2)cc1
active: [1]; [8] 97% | [1]; at 50.0 µM 89.2% | [2]; [8] 98% | [2]; at 50.0 µM 91.2% | [3]; [8] 98% | [3]; at 50.0 µM 91.6% | [4]; [8] 97% | [4]; at 50.0 µM 88.9% | [5]; [8] 98% | [5]; at 50.0 µM 91.7% | [6]; [8] 100% | [6]; at 50.0 µM 90.8%
inactive: [1]; [7] 61% | [2]; [7] 59% | [3]; [7] 16% | [4]; [7] 55% | [5]; [7] 52% | [6]; [7] 54%

CCC[CH2][Sn]1([CH2]CCC)[O]CCN2CCN(CC[O]1)CC2
active: [1]; at 50.0 µM 74.1% | [2]; at 50.0 µM 94% | [3]; at 50.0 µM 83.2% | [6]; at 50.0 µM 85.7%
inactive: [1]; [7] -4% | [1]; [8] 12% | [2]; [7] -4% | [2]; [8] 13% | [3]; [7] -3% | [3]; [8] 9% | [4]; [7] -5% | [4]; [8] 5% | [4]; at 50.0 µM 41.6% | [5]; [7] -2% | [5]; [8] 10% | [5]; at 50.0 µM 53.1% | [6]; [7] -6% | [6]; [8] 15%
